PfHsp90 yeast 2: growth inhibition of PfHsp90-expressing yeast, primary screen, antimalarial PfHsp90 inhibitor project, S. cerevisiae, BacTiter-Glo luminescence, single point, set 2; BacTiter-Glo ATP, 48 h; yeast lacking PDR1 and PDR3 efflux regulators; inhibition, % at 9.4 µM; 310,000 tested, 0.32% active; AID 504621, 2011;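 active means every replicate shows inhibition above about 80%, whatever the replicate mean, limit read from the data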;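 further: 0% = DMSO neutral controls and 100% = 20 µM radicicol positive controls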
Casp6 inh: human caspase-6 inhibitors, primary screen, biochemical, VEID-R110 fluorescence, single point, set 2 | purified caspase-6, Z-VEID-R110 cleavage fluorescence | inhibition, % at 12.5 µM | P55212 | AID 686996, 2013 | 350,000 tested, 0.53% active;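 active means mean inhibition across replicates at least about 35%, with every replicate also reaching that limit, limit read from the data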;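 further: 0% = median of neutral control wells and 100% = no fluorescence left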
NSD2 inh: NSD2 histone methyltransferase inhibitors, primary screen, biochemical, AlphaScreen, single concentration, set 2. 310,000 tested, 0.54% active. NSD2 peptide methylation, 120 min. inhibition, % at 12.5 µM. Histone-lysine N-methyltransferase NSD2 (Homo sapiens), O96028; in the data active means inhibition above about 50%
ARNT-TACC3 inh: disruptors of ARNT/TACC3 protein interaction, primary screen, biochemical, AlphaScreen, single concentration. AlphaScreen His-ARNT PAS-B/GST-TACC3 binding, luminescence; TACC3 fragment carries E629A point mutation. Transforming acidic coiled-coil-containing protein 3 (Homo sapiens), Q9Y6A5. inhibition, % at 9.99 µM. AID 623870, 2012. 390,000 tested, 0.66% active;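 active means mean inhibition of replicates at least 50% and at least half of replicates each reaching 50%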;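 further: 0% = complete ARNT plus TACC3 wells and 100% = ARNT alone without TACC3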
SIRT5 block: SIRT5 desuccinylase inhibitors, primary screen, biochemical, fluorescence imaging, single point, set 5 | NAD-dependent protein deacylase sirtuin-5, mitochondrial (Homo sapiens), Q9NXA8 | Purified SirT5, succinyl-peptide AMC, trypsin-coupled fluorescence | inhibition, % at 15 µM | 330,000 tested, 1.1% active; in the data active means inhibition above about 15%
* = called active by the depositor; . = no result shown. An excerpt weighted towards active compounds, which were near 2.1% of everything screened.

SMILES	PfHsp90 yeast 2	Casp6 inh	NSD2 inh	ARNT-TACC3 inh	SIRT5 block
CC(OC(=O)/C=C/c1ccccc1)C(=O)Nc1ccc2c(c1)OCCO2 (stereo unspecified)	-14.6	0.0	-0.4	-0.4	19.8*
CC(=O)NC(c1ccc(C)cc1)c1cc(Cl)c2cccnc2c1O (stereo unspecified)	114.5*	-0.3	1.7	5.5	-0.4
COC(=O)C1CN(C(=O)COc2ccc(C)cc2)c2ccccc2O1 (stereo unspecified)	-18.7	-0.7	0.3	-5.7	34.5*
CO[C@H]1CN(C)C(=O)c2cc(NC(=O)C3CC3)ccc2OC[C@H](C)N(Cc2nccs2)C[C@H]1C	.	0.6	.	-2.3	-0.5
S=c1[nH]nc(-c2ccccn2)n1/N=C/c1cccc2ccccc12	7.2	-0.4	-3.5	56.1*	-2.2
O=C(c1ccc(=O)oc1)N1CCCc2ccccc21	-26.0	.	91.7*	35.7	.
c1ccc(-c2nnc(-c3ccccn3)nc2NC2CCCCC2)cc1	103.3*	-0.6	18.6	.	3.1
COc1ccc2c3c(n(C)c2c1)[C@@H](CO)N(C(=O)C1CCCC1)CC31CCN(C(=O)c2ccncc2)CC1	.	-0.9	.	.	0.9
COCC(=O)N1C[C@H](C)[C@@H](OC)CN(C)C(=O)c2ccc(NC(=O)c3ccc(F)cc3)cc2OC[C@H]1C	.	-1.9	.	-13.3	5.5
Cc1ccc(S(=O)(=O)N(C)C[C@@H]2OCCCC[C@H](C)Oc3ccc(NS(=O)(=O)c4ccc(Cl)cc4)cc3C(=O)N([C@@H](C)CO)C[C@@H]2C)cc1	.	2.2	.	5.7	21.5*
O=C(C[C@H]1C[C@@H]2c3cc(NS(=O)(=O)c4ccc(F)cc4)ccc3O[C@@H]2[C@@H](CO)O1)NCc1ccc(Oc2ccccc2)cc1	.	-0.4	.	-2.7	15.2*
CN1[C@@H]2c3ccc(-c4ccccc4F)c(=O)n3C[C@@H]2[C@@H](CO)[C@@H]1C(=O)NCc1ccncc1	.	0.6	.	-2.8	4.4
COc1cc(/C=C/C(=O)OCC(=O)Nc2sc3c(c2C#N)CCC(C)C3)ccc1OCC#N (stereo unspecified)	-21.2	-0.8	-1.6	-11.1	15.3*
CO[C@@H]1CN(C)C(=O)c2ccc(NC(=O)Nc3ccccc3)cc2OC[C@@H](C)NC[C@@H]1C	.	-0.3	.	.	-3.1
COc1ccccc1-c1ccccc1[C@@H]1[C@@H](C#N)N(C(=O)C2CC2)[C@H]1CO	.	1.5	.	.	-0.4
Cc1ccc(S(=O)(=O)N(C)C[C@@H]2Oc3cc(-c4cccc(F)c4)ccc3S(=O)(=O)N([C@@H](C)CO)C[C@@H]2C)cc1	.	0.6	.	11.7	-2.7
O=C(NCc1ccccn1)c1ccc([N+](=O)[O-])cc1	33.6	1.5	-3.3	.	-1.3
O=C(C[C@H]1CC[C@@H]2NC[C@@H](O)COC[C@H]2O1)NCCc1ccncc1	.	.	.	8.2	.
N#C[C@H]1[C@@H](c2ccccc2)[C@@H](CO)N1C(=O)Cc1ccccn1	.	2.4	.	5.8	-1.6
CCCCCCCCN1C(=O)[C@H](CC(=O)NCC2CCCCC2)C[C@@]2(C(=O)OC)CCCCC=C12	.	-2.0	.	.	15.5*
Cc1ccc(Cn2ncc3c(NCCN(C)C)ncnc32)cc1	0.8	-6.9	-3.7	0.1	-5.1
CN(C)c1ccc2c(c1)[C@H]1C[C@H](CC(=O)NCc3ccc(Oc4ccccc4)cc3)O[C@H](CO)[C@H]1O2	.	-3.0	.	6.7	20.5*
CC(C)C#Cc1ccc2c(c1)O[C@@H](CN(C)Cc1ccccc1)[C@@H](C)CN([C@@H](C)CO)S2(=O)=O	.	-0.3	.	15.6	16.9*
Cc1ccc(Nc2cc(C)nc3nc(C)nn23)cc1	-24.8	0.0	.	3.7	5.2
COc1ccc([C@H]2CC(=O)C[C@@H](CCn3cc(-c4cccnc4)nn3)O2)cc1	.	-40.1	.	.	33.3*
SMILES	PfHsp90 yeast 2	Casp6 inh	NSD2 inh	ARNT-TACC3 inh	SIRT5 block
C[C@H]1CCCCO[C@H](CN(C)C(=O)C2CCCCC2)[C@@H](C)CN([C@@H](C)CO)C(=O)c2cc(NS(=O)(=O)c3cn(C)cn3)ccc2O1	.	3.2	.	-3.2	1.5
COc1ccccc1NS(=O)(=O)c1cc(NC(=O)c2ccc(NC(C)=O)cc2)ccc1N1CCOCC1	-53.2	-1.1	0.4	-1.8	-2.3
Cc1cc(C)c(C(=O)C(C)OC(=O)Cc2n[nH]c(=O)c3ccccc23)cc1C (stereo unspecified)	-1.5	-2.0	-0.7	6.5	15.4*
C[C@@H]1CN([C@@H](C)CO)S(=O)(=O)c2ccc(-c3cccc(F)c3)cc2O[C@H]1CN(C)S(=O)(=O)c1ccccc1	.	4.7	.	12.8	12.7
COc1ccccc1NC(=O)Nc1ccc2c(c1)C(=O)N(C)C[C@H](OC)[C@H](C)CN[C@@H](C)CO2	.	2.3	.	-1.0	22.0*
COc1ccc(-c2cccc(C3CC=CC4C3C(=O)N(Cc3ccccc3)C4c3ccc(C(F)(F)F)cc3)c2)cc1 (stereo unspecified)	-6.0	-3.2	.	4.8	18.6*
COc1ccccc1CNC(=O)C(NS(=O)(=O)c1cccc2nsnc12)C(C)C (stereo unspecified)	-5.9	2.1	0.0	-3.1	19.2*
C[C@@H]1CN([C@@H](C)CO)C(=O)c2cc(-c3cccnc3)cnc2O[C@@H]1CN(C)C(=O)C1CCC1	.	1.2	.	-0.7	0.1
O=C(NC1CCS(=O)(=O)C1)c1cccnc1 (stereo unspecified)	.	.	-2.7	.	.
CCC1C(=O)N=C(SCC(=O)Nc2nc3ccccc3s2)NC1=O (stereo unspecified)	7.8	40.4*	2.8	18.2	8.6
NCC[C@@H]1CC[C@H](NC(=O)c2ccccc2F)[C@@H](CO)O1	.	39.4*	.	5.7	-1.9
CCOc1ccc(-n2c(=S)sc3c(=O)[nH]c(SCC(=O)N4CCC(C)CC4)nc32)cc1	-9.5	42.6*	5.0	0.8	.
NC(=S)N/N=C/c1ccccc1OC(=O)c1cc2ccccc2oc1=O	-4.4	1.6	-11.3	50.9*	0.2
CCCCC[C@H](O)/C=C/C1C(=O)C=C[C@H]1C/C=C\CCCC(=O)OC (stereo partly specified)	-15.7	53.4*	.	8.1	5.5
O=C(C[C@@H]1CC[C@H]2[C@@H](COC[C@@H](O)CN2Cc2ccncc2)O1)NCc1ccncc1	.	-0.7	.	-4.0	18.6*
C[C@H](CO)N1C[C@H](C)[C@H](CN(C)C(=O)Cc2ccccc2)Oc2cc(C#CC3(O)CCCC3)ccc2S1(=O)=O	.	2.3	.	-4.5	-0.6
COc1ccc2c(c1)C(=O)N1[C@H]3c4cc(OC)ccc4OC[C@@H]3[C@H](c3ccccc3)[C@]1(C)C(=O)N2	-36.4	7.1	.	-2.8	.
O=C(Nc1ccccc1F)N1CCCCN2[C@H](C1)[C@@H](c1ccc(C3=CCCC3)cc1)[C@@H]2CO	.	0.4	.	-9.8	-0.4
Nc1ccc(N2CCCCC2)cc1N1CCCCC1	-7.5	.	38.9	34.8	.
Clc1nssc1=Nc1ccc(Br)cc1	104.8*	-0.3	.	-6.8	-2.9

Screens: PubChem BioAssay, Broad Institute
